For 91 compounds, Potency, cell number change and lipid storage change, negative = inhibition results are on record in PubChem BioAssay AID2685 (National Center for Advancing Translational Sciences (NCATS), 2010).

Molecules are shown by their SMILES. About 2,100 (0.66%) of roughly 320,000 compounds were called active. Roughly 53% stayed inconclusive and do not appear here. The call rests on the fitted dose curve; in most records, active means well fitted inhibition curve with a large enough effect in the signal ratio, with a control signal flat (not every such curve was filed as active); inconclusive means small, poorly fitted or top-dose-only effect, or effect the other way, or a change in a side signal; inactive means flat fitted curve, though single readings scatter; the % refers to the signal ratio. The full list was thinned out, with actives kept by preference.
Potency means the concentration at half of the fitted maximal effect.

The assay can be described thus: qHTS Assay for Lipid Storage Modulators in Drosophila S3 Cells.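 On cell number change: cells counted by Cell Tracker Red CMTPX staining in the red channel.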 On lipid storage change, negative = inhibition: on the % scale 0 is the no-effect control and ±100 the full control effect. The following applies: BODIPY lipid droplet fluorescence, 18-24 h, cells fed with added oleic acid; cell number change: measured here: cell count max response; series mostly up to 46.1 µM. The method in brief: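 Drosophila S3 cells loaded with oleic acid (400 uM, as added) and compounds at several concentrations; lipid droplets imaged by 488-nm laser-scanning cytometry, 500–530 nm intensity and object ratio to cell channel. Percent activity normalized to 20 uM Triacsin C.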
(In qHTS, concentration-response curves come from the screen itself.)
With `COc1cc(/C=C(\C#N)C(=O)NCc2cccs2)ccc1O`, the Potency entry was “inactive” and the cell number change was found to be -0.911%.

With `COc1ccc(CCNC(=O)C2CCN(c3nn4c(=O)cc(C)nc4s3)CC2)cc1OC`, the Potency result is “inactive”.

In the case of `O=C(OCC(=O)N1CCCC1)c1cc(Cl)ccc1Cl`, the Potency entry is “inactive” and the cell number change was 4.05%.

As to `COC(=O)C1(Cc2cc(-c3cccc(Br)c3)no2)CCN(C(=O)OC(C)(C)C)CC1`, the Potency entry is “inactive” and the cell number change stood at 7.19%. For `COc1cc(-n2nc(C)c3c2OC(N)=C(C#N)C3c2ccccc2)c(Cl)c(Br)c1O` (configuration not stated), the Potency result was “inactive” and the cell number change worked out at -5.47%. As for `COc1ccc(CNC(=O)C2CCCN(c3ncnc4c3nc3n4CCCCC3)C2)cc1` (configuration not stated), the Potency entry is “inactive” and the cell number change worked out at 3.46%. For `O=C(COC(=O)COc1ccc2c(c1)CCC2)Nc1ccccc1` the same measures were “inactive” and -5.42%. For `O=C(c1ccccc1)N1CCN(S(=O)(=O)N2CCCCCC2)CC1`, in that order: “inactive” and 22.9%. `COc1cccc(CNC(=O)CN(C)S(=O)(=O)c2ccc3c(c2)c(=O)n(C)c(=O)n3C)c1`: the Potency result is “inactive” and the cell number change is -15.3%.

Regarding `O=S(=O)(c1cccs1)N1CCC(Cc2ccccc2)CC1`, the Potency entry is “inactive” and the cell number change turned out to be -12%. For `COC(=O)/C=C1\SC(=NC(=O)c2cccc(Cl)c2)NC1=O`, in that order: “inactive” and -23.4%. In the case of `Cc1cc(OCC(=O)NNC(=S)NCC2CCCO2)cc(C)c1Cl` (configuration not stated), the Potency result is “inactive” and the cell number change was determined as -9.63%. For `COc1ccc(CNc2oc(-c3cccc4ccccc34)nc2C#N)cc1`, in that order: “inactive” and -5.87%. On to `COc1ccc(C(C)NC(=O)c2ccc([N+](=O)[O-])cc2)cc1OC` (configuration not stated), for which the Potency result was “inactive” and the cell number change was 5.72%. For `CCOC(=O)C1CCN(c2ccc([N+](=O)[O-])cc2)CC1`, the Potency entry is “inactive” and the cell number change was -12%. For `Cc1c(OC(C)C(=O)NCc2ccncc2)ccc2c3c(c(=O)oc12)CCC3` (configuration not stated) the same measures were “inactive” and -1.18%. Consider `Cc1cccn2c(CN3CCCC(c4ccccc4)C3)c(C(=O)N3CCOCC3)nc12` (configuration not stated), for which the Potency entry is “inactive” and the cell number change was -15.3%. For `Cc1cccc(C(=O)NNc2ncnc3c2cnn3C)c1` the same measures were “inactive” and 3.73%.

Take `O=[N+]([O-])C1=CC=C2C(=NC3(CCCCC3)N2O)C1=NCCO`: the Potency entry is “inactive” and the cell number change was -8.38%. As for `CCOC(=O)c1[nH]c(C)c(C(=O)NC2CCCCCC2)c1C`, the Potency result is “inactive” and the cell number change was determined as -7.97%. For `CSc1cccc(NC(=O)CCCn2c(=O)c3cccn3c3cccnc32)c1`, in that order: 18.4 µM (active) and -18.8%.

As to `O=C1OCCC1Sc1nnc(-c2cccc(Br)c2)o1` (configuration not stated), the Potency was 20.6 µM (active) and the cell number change was -11.2%. For `COc1ccc(CC(=O)Nc2cccc3c2CCCC3)cc1`, in that order: “inactive” and -12.6%. For `CS(=O)(=O)NN1C(=O)c2ccccc2NC1c1c[nH]c2ccccc12` (configuration not stated), in that order: “inactive” and 15.5%. Take `Cc1cccc(N2CCN(C(=O)c3ccc(CS(=O)Cc4ccc(Cl)cc4)o3)CC2)c1C` (configuration not stated): the Potency entry was “inactive” and the cell number change is -21%. For `COc1ccc(C2(c3ccc(OC)cc3)NC(=O)N(CC(=O)Nc3ccccc3)C2=O)cc1` the same measures were “inactive” and 10.9%.

Take `CCCCN(C(=O)c1cccc(S(=O)(=O)N2CC(C)OC(C)C2)c1)c1c(N)n(CCCC)c(=O)[nH]c1=O` (configuration not stated): the Potency entry is “inactive” and the cell number change was 6.37%.

Regarding `CCOC(=O)C1=C(Nc2ccccc2)CC(C)(O)C(C(=O)OCC)C1c1ccc(Cl)cc1` (configuration not stated), the Potency is 1.16 µM (active) and the cell number change is 12.7%.

In the case of `Cc1onc(-c2ccccc2Cl)c1C(=O)Nc1ccccc1`, the Potency result was “inactive” and the cell number change is 6.9%.

`N=C1/C(=C\c2ccc(-c3cccc(Cl)c3)o2)C(=O)N=C2SC=C(c3ccccc3)N12`: the Potency entry was “inactive” and the cell number change was -13.8%.

In the case of `O=C(Nc1cccc(C(F)(F)F)c1)c1sc(Cl)nc1C(F)(F)F`, the Potency was 10.3 µM (active) and the cell number change is -10.2%.

`Cc1cc(NC(=O)CSc2nc(=O)n3cc(Cl)ccc3n2)no1`: the cell number change is 13.5% and the lipid storage change, negative = inhibition is 0.863% [at 0.0737 µM] (inactive). For `O=C(Nc1ccc(NC(=O)c2cccc([N+](=O)[O-])c2)cc1)c1cccc([N+](=O)[O-])c1`, the Potency result was “inactive” and the cell number change is -4.74%. For `CCCOc1ccc(C2NC(=O)CCC2[N+](=O)[O-])cc1` (configuration not stated), in that order: “inactive” and -7.92%. Regarding `O=C(CS(=O)c1ccccc1[N+](=O)[O-])Oc1ccc(Br)cc1` (configuration not stated), the Potency result was “inactive” and the cell number change came out at 2.35%. For `Oc1[nH]c2ccccc2c1N=Nc1c(F)c(F)c(C(F)(F)F)c(F)c1F`, in that order: “inactive” and 14.6%.

Consider `N#Cc1nc(COc2ccc(Cl)cc2)oc1N1CCCC1`, for which the Potency was 23.1 µM (active) and the cell number change was determined as -31%.

On to `O=C(NN=C1C2CC3CC1CC(Cl)(C3)C2)c1ccccn1`, for which the Potency entry was “inactive” and the cell number change is 10.9%. With `COc1ccc(C(=O)NC(C)C2CC3CCC2C3)c(OC)c1` (configuration not stated), the Potency entry was “inactive” and the cell number change amounted to 14.1%. For `COc1ccc(C(=O)NCc2nnc(SCC(=O)Nc3cccc(C(F)(F)F)c3)o2)cc1OC` the same measures were “inactive” and 0.944%. For `COC(=O)C1=C(C)N=C2SC(C#N)=C(N)N2C1c1cc(OC)c(OC)c(OC)c1` (configuration not stated) the same measures were “inactive” and 2.55%. For `CC(=O)Nc1ccc(S(=O)(=O)Nc2nccc(C3Cc4ccccc4C(=O)O3)n2)cc1` (configuration not stated), in that order: 14.6 µM (active) and -1.08%. On to `O=S(=O)(Nc1cccc(-n2cnnn2)c1)c1ccccc1C(F)(F)F`, for which the Potency entry is “inactive” and the cell number change is -11%. For `CCOC(=O)C1CCCN(C(=O)c2ccc3nc(-c4ccc(OC)c(OC)c4)c(-c4ccc(OC)c(OC)c4)nc3c2)C1` (configuration not stated), in that order: 4.11 µM (active) and -26.9%.

For the compound `CCCCCn1c(=O)[nH]c2cc(C(=O)N3CCN(CC)CC3)ccc2c1=O`, the Potency entry is “inactive”.

With `O=C(Nc1ccccc1Cl)/C(Cl)=C(\Cl)S(=O)c1ccccc1` (configuration not stated), the Potency was 4.61 µM (active). On to `Cc1nn(Cc2ccc(Cl)cc2)c(C)c1NC(=O)CCCn1nc(C)c([N+](=O)[O-])c1C`, for which the Potency was 2.31 µM (active) and the cell number change was 3.25%. For `Cc1cc(C)c(C)c(OCCN2CCOCC2)c1` the same measures were “inactive” and -23.8%.

Regarding `CCOc1ccccc1CNC(=O)CCCn1ncn2c(cc3occc32)c1=O`, the Potency was 29.1 µM (active) and the cell number change was -5.42%. Regarding `Clc1ccc(C2=Nn3c(nnc3-c3cccnc3)SC2)s1`, the Potency result is “inactive” and the cell number change worked out at -22.1%. For `CC(=O)Nc1ccc(Nc2nnc(-c3ccc(O)cc3)c3ccccc23)cc1`, in that order: “inactive” and 9.07%. For `O=c1cc(N2CCCCCC2)[nH]c(=O)n1-c1ccc(Cl)cc1` the same measures were “inactive” and -2.94%. For `Cc1[nH]c(C)c(S(=O)(=O)Nc2ccc(OC(F)(F)F)cc2)c1C(=O)N1CCCCC1`, in that order: 4.11 µM (active) and -12.7%. For the compound `Cc1ccccc1S(=O)(=O)NCC1CCCO1` (configuration not stated), the Potency entry was “inactive” and the cell number change turned out to be -3.81%.

Consider `Cc1ccc(-c2cc(C(=O)NC3CCCC3)no2)cc1`, for which the Potency result was “inactive” and the cell number change is -1.32%. In the case of `Nc1nc(CN2CCc3ccccc3C2)nc(Nc2ccccc2)n1`, the Potency result is “inactive”.

For the compound `CC1=C(C(=O)OC(C)C)C(c2ccccc2)NC(=O)N1C` (configuration not stated), the Potency result was “inactive”. For `CN1CCc2nc(NC(=O)c3cccc(S(=O)(=O)N4CCc5ccccc54)c3)sc2C1`, the Potency entry is “inactive” and the cell number change was 12.6%. For `O=C(COC(=O)c1ccc(S(=O)(=O)N2CCOCC2)cc1)NCc1cccs1`, the Potency entry is “inactive” and the cell number change amounted to -3.56%.

As to `CCCCC(C)n1[nH]c(=O)cc1N` (configuration not stated), the Potency was 25.9 µM (active) and the cell number change was -24.5%. As for `Cc1sc2ncn(CC(=O)N3CCCCC3)c(=O)c2c1S(=O)(=O)N1CCC(C)CC1`, the Potency result was “inactive” and the cell number change came out at 18.5%.

For the compound `CC(=O)NCCc1nc2ccccc2n1CCOc1ccccc1`, the Potency result is “inactive” and the cell number change was 18.1%. For `COc1ccc(/C=C2/Sc3ccc(C(=O)N4CCc5ccccc5C4)cc3NC2=O)cc1` the same measures were “inactive” and 0.0626%. Take `Cc1ccc(Sc2ncccc2[N+](=O)[O-])cc1`: the Potency result was “inactive” and the cell number change was -12.8%. For `COc1ccc(CN2CCN(Cc3cc4ccccc4o3)CC2CCO)c(F)c1` (configuration not stated), in that order: “inactive” and 5.21%. For `CCCOc1ccc(CCC(=O)O)cc1` the same measures were “inactive” and 1.83%. For `O=C(Cc1cccs1)Nc1ccccc1F`, the Potency entry was “inactive” and the cell number change worked out at 10.1%. For `CCOC(=O)C(NCCc1ccccc1F)(NC(C)=O)C(F)(F)F` (configuration not stated) the same measures were “inactive” and 0.435%. Consider `CN(CC(=O)Nc1ccc(Cl)cc1)C(=O)c1cc(-c2cccs2)nn1-c1ccccc1`, for which the Potency result is “inactive” and the cell number change is 15.7%.

With `COc1ccc(-c2cc(CNC(=O)CN3CCN(C)CC3)on2)cc1`, the Potency is 4.11 µM (active) and the cell number change stood at -114%. Consider `COc1cc(NC(=O)c2ccccc2)ccc1NC(=O)c1cc2ccccc2o1`, for which the Potency entry is “inactive” and the cell number change worked out at -16.3%. For `Cc1cccc(NC(=O)CS(=O)(=O)c2cn(C)c3ccccc23)c1`, in that order: “inactive” and -0.98%.

As to `CCCCCCSc1cccc(-c2nc3cc(C)ccn3c2NC2CCCCC2)c1`, the Potency entry was “inactive” and the cell number change came to -11.8%. For the compound `C/C(CCc1ccco1)=N/NC(=O)CCC(=O)Nc1cccc(Cl)c1`, the Potency entry is “inactive” and the cell number change came to 0.649%. For `O=C(Nc1ccc(C(=O)N2CCOCC2)cc1)Nc1cccc(Cl)c1` the same measures were “inactive” and 5.64%. For `COc1ccc(C(=O)NCC(=O)NCCc2c[nH]c3ccccc23)cc1OC`, in that order: “inactive” and 7.36%.

For the compound `CCC(=O)N1CCN(c2ccc(Cl)cc2NC(=O)c2ccc([N+](=O)[O-])o2)CC1`, the Potency was 5.8 µM (active) and the cell number change is -10.1%. With `CCOC(=O)C1CCCN(C(=O)C2CCN(S(=O)(=O)c3c(C)noc3/C=C/c3ccccc3F)CC2)C1` (configuration not stated), the Potency result is “inactive” and the cell number change is 2.99%. For `COc1ccc(/C=C/c2c([N+](=O)[O-])c(=O)n(C)c(=O)n2C)cc1OC`, in that order: “inactive” and -10.8%. For `CC(C)c1cc(C(=O)O)c2cnn(C(C)C)c2n1` the same measures were “inactive” and -20.5%. `Cc1cccc(CSCCNC(=O)CSCc2ccc([N+](=O)[O-])cc2)c1`: the Potency is 14.6 µM (active) and the cell number change stood at -21.3%. As for `COc1c(Cl)cnn(-c2ccccc2)c1=O`, the Potency entry was “inactive” and the cell number change came to -2.85%. `CC1CCN(C(=O)c2ccccc2NS(=O)(=O)c2ccccc2)CC1`: the Potency result was “inactive” and the cell number change is 7.63%. For `COC(=O)COc1nsnc1N1CCOCC1` the same measures were 5.8 µM (active) and 1.29%. For `O=[N+]([O-])c1ccc(-c2ccc(/C=N/Nc3nc(NCc4ccccc4)nc(N4CCOCC4)n3)o2)cc1` the same measures were 18.4 µM (active) and 14.1%. For `COc1ccc([C@H]2CC(=O)C=C(c3ccc(C)c(F)c3)C2)cc1`, in that order: “inactive” and -9.27%.

On to `O=C1OCCN/C1=C\C(=O)c1ccc(Cl)cc1`, for which the Potency entry is “inactive” and the cell number change was determined as 19.7%. On to `CC(C)(C)c1nnc(NC(=O)c2ccc3c(c2)OCO3)s1`, for which the Potency entry was “inactive” and the cell number change is 5.88%.

Regarding `Oc1cccc(/C=N/Nc2ccc(Cl)nn2)c1`, the Potency entry is “inactive” and the cell number change was determined as 0.54%.

As for `CC1NC(=O)c2ccccc2-n2c1nc1cc(F)ccc1c2=O` (configuration not stated), the Potency entry is “inactive” and the cell number change was 0.361%. For `COc1ccc(/C=C2\SC(=Nc3ccccc3)NC2=O)cc1`, in that order: “inactive” and -6.61%.
